Laboratory results taken from PubChem BioAssay (Tox21).
Inconclusive results are not listed. The source made the active and inactive calls. Unless noted, the call rests on the fitted dose curve; in most records, active means well fitted curve in the direction sought with a large enough effect in the repeat runs; inconclusive means weak or mixed curves; inactive means no such curve, though single readings can be large; an effect the other way counts as inactive or inconclusive.

assay: qHTS assay for small molecule activators of the heat shock response signaling pathway - cell viability counter screen (AID 743209); settings: HSE-bla HeLa viability, CellTiter-Glo luminescence, 5 h; series mostly up to 62.6 µM; activity change, negative = cytotoxicity: at the top concentration; further: nearly all actives have a fitted effect of over 50% in size
Outline: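 HSE-bla HeLa cells plated overnight, then exposed to Tox21 compounds (23 nL in DMSO) for 5 h at 37 C. After the bla reporter read, CellTiter-Glo was added in the same wells and luminescence read after 30 min at room temperature.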
On the % scale 0 is the no-effect control and ±100 the full control effect.

| SMILES | activity change, negative = cytotoxicity | outcome |
| --- | --- | --- |
| Cn1c(N)c(N=O)c(=O)n(C)c1=O | 4.52% [at 81.1 µM] (inactive) | – |
| Nc1ccccc1S(=O)(=O)O | -3.82% (inactive) | – |
| COc1c(N2C[C@@H]3CCCN[C@@H]3C2)c(F)cc2c(=O)c(C(=O)O)cn(C3CC3)c12 | 0.204% (inactive) | – |
| CC(=O)OCC(CCn1cnc2cnc(N)nc21)COC(C)=O | -8.27% (inactive) | – |
| CCn1nc(C(=O)O)c(=O)c2cc3c(cc21)OCO3 | 1.37% (inactive) | – |
| CCC(C)S (stereo not given) | -3.21% [at 2.7 µM] (inactive) | – |
| CCCCCCOC(=O)CCCCC(=O)OCCCCCC | -0.328% (inactive) | – |
| CC/C=C\CCOC(C)=O | 5.01% (inactive) | – |
| C[C@H]1C[C@@H](O)CC(C)(C)C1 | -5.22% (inactive) | – |
| O=C1OC(=O)C2CCCCC12 (stereo not given) | -13.6% (inactive) | – |
| O=C1CC2CC1C1CCCC21 (stereo not given) | -3.12% (inactive) | – |
| CCCN(CCC)CCc1cccc2c1CC(=O)N2 | -6.06% (inactive) | – |
| C=C(C)CS(=O)(=O)O | -4.42% (inactive) | – |
| Nc1cc(=O)[nH]c(N)n1 | 8.99% (inactive) | – |
| NCCCNCCSP(=O)(O)O | 4.97% [at 13.2 µM] (inactive) | – |
| CC(=O)OCC(=O)[C@@]1(O)CCC2C3CCC4=CC(=O)CC[C@]4(C)C3[C@@H](O)C[C@@]21C (stereo not given in full) | -0.906% (inactive) | – |
| NS(=O)(=O)c1ccc(C(=O)O)cc1 | -7.97% (inactive) | – |
| CCOc1ccc(C(=O)OCCN(CC)CC)cc1 | 3.43% (inactive) | – |
| O=c1cc(CO)occ1O | 5.3% (inactive) | – |
| O=c1[nH]c(=O)n([C@H]2C[C@H](O)[C@@H](CO)O2)cc1I | -25.1% (inactive) | – |
| CC(C[N+](C)(C)C)OC(N)=O (stereo not given) | -6.07% (inactive) | – |
| CO[Si](CCCOCC1CO1)(OC)OC (stereo not given) | – | inactive |
| CN1C(=O)N(C)C(O)C1O (stereo not given) | -4.6% (inactive) | – |
| CC1=CC(C)C(C=O)CC1 (stereo not given) | 5.52% (inactive) | – |
| OCCOc1ccc(OCCO)cc1 | -8.73% [at 81.1 µM] (inactive) | – |
| O=C(O)c1ccccc1OP(=O)(O)O | -10.1% (inactive) | – |
| CC(C)NC(=O)NC(C)C | 1.52% (inactive) | – |
| O=c1n(CCO)c(=O)n(CCO)c(=O)n1CCO | 14.3% [at 81.1 µM] (inactive) | – |
| CCC(C)C1CCCCC1=O (stereo not given) | 3.47% (inactive) | – |
| COC(C)(C)CCCC(C)CC=O (stereo not given) | 0.886% (inactive) | – |

assay: qHTS assay for small molecule activators of the heat shock response signaling pathway (AID 743210; active means well fitted activation curve with a large enough effect in the signal ratio in the repeat runs, with a control signal flat, not every such curve was filed as active; the % refers to the signal ratio); settings: HeLa HSE-bla reporter, beta-lactamase ratio, 5 h; series mostly up to 62.6 µM; activation: at the top concentration
Outline: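 HSE-bla HeLa cells (beta-lactamase reporter under heat shock response elements) were exposed to compounds for 5 h at 37 C, then loaded with LiveBLAzer B/G FRET substrate for 2.5 h at room temperature before fluorescence reading.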

| SMILES | activation | outcome |
| --- | --- | --- |
| Cn1c(N)c(N=O)c(=O)n(C)c1=O | -0.273% [at 81.1 µM] (inactive) | – |
| N[C@H](C(=O)O)c1ccc(O)cc1 | 0.6% [at 29.1 µM] (inactive) | – |
| Nc1ccccc1S(=O)(=O)O | -1.12% (inactive) | – |
| COc1c(N2C[C@@H]3CCCN[C@@H]3C2)c(F)cc2c(=O)c(C(=O)O)cn(C3CC3)c12 | 0.575% (inactive) | – |
| CCn1nc(C(=O)O)c(=O)c2cc3c(cc21)OCO3 | -0.15% (inactive) | – |
| CCCCCCOC(=O)CCCCC(=O)OCCCCCC | -0.954% (inactive) | – |
| CC/C=C\CCOC(C)=O | 0.629% (inactive) | – |
| O=C1OC(=O)C2CCCCC12 (stereo not given) | -0.872% (inactive) | – |
| O=C1CC2CC1C1CCCC21 (stereo not given) | -2.79% (inactive) | – |
| CCCN(CCC)CCc1cccc2c1CC(=O)N2 | -0.125% (inactive) | – |
| C=C(C)CS(=O)(=O)O | 0.0919% (inactive) | – |
| Nc1cc(=O)[nH]c(N)n1 | -0.696% (inactive) | – |
| NCCCNCCSP(=O)(O)O | -0.51% [at 13.2 µM] (inactive) | – |
| CC(=O)OCC(=O)[C@@]1(O)CCC2C3CCC4=CC(=O)CC[C@]4(C)C3[C@@H](O)C[C@@]21C (stereo not given in full) | -1.42% (inactive) | – |
| CCOc1ccc(C(=O)OCCN(CC)CC)cc1 | -0.516% (inactive) | – |
| O=c1cc(CO)occ1O | -0.764% (inactive) | – |
| O=c1[nH]c(=O)n([C@H]2C[C@H](O)[C@@H](CO)O2)cc1I | -0.05% (inactive) | – |
| CC(C[N+](C)(C)C)OC(N)=O (stereo not given) | -0.753% (inactive) | – |
| CO[Si](CCCOCC1CO1)(OC)OC (stereo not given) | – | inactive |
| CC1=CC(C)C(C=O)CC1 (stereo not given) | -0.559% (inactive) | – |
| OCCOc1ccc(OCCO)cc1 | -0.199% [at 81.1 µM] (inactive) | – |
| O=C(O)c1ccccc1OP(=O)(O)O | 2.8% (inactive) | – |
| CC(C)NC(=O)NC(C)C | -0.366% (inactive) | – |
| CCN(CC)CCNC(=O)c1cc(S(C)(=O)=O)ccc1OC | 0% (inactive) | – |
| Cn1cc(S(C)=O)c(=O)c2ccc(F)cc21 (stereo not given) | -0.2% (inactive) | – |
| CC(C)c1cc2c(cc1S(=O)(=O)O)[C@@]1(C)CCC[C@@](C)(C(=O)O)[C@@H]1CC2 | -1.05% (inactive) | – |
| O=c1n(CCO)c(=O)n(CCO)c(=O)n1CCO | 0.149% [at 81.1 µM] (inactive) | – |
| CCC(C)C1CCCCC1=O (stereo not given) | -0.886% (inactive) | – |
| COC(C)(C)CCCC(C)CC=O (stereo not given) | 0.772% (inactive) | – |

assay: qHTS assay to identify small molecule agonists of the peroxisome proliferator-activated receptor delta (PPARd) signaling pathway - cell viability counter screen (AID 743211); settings: PPARd-bla HEK293H viability, CellTiter-Glo luminescence, 17 h; series mostly up to 62.6 µM; activity change, negative = cytotoxicity: at the top concentration; further: nearly all actives have a fitted effect of over 55% in size
Outline: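 PPARd-bla HEK293H cells (3000/well) were pre-incubated 5 h at 37 C, then exposed to compound for 17 h at 37 C. After 2 h with LiveBLAzer substrate, CellTiter-Glo was added to the same wells; luminescence read after 30 min at room temperature.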

| SMILES | activity change, negative = cytotoxicity | Potency |
| --- | --- | --- |
| Cn1c(N)c(N=O)c(=O)n(C)c1=O | -0.294% [at 81.1 µM] (inactive) | – |
| N[C@H](C(=O)O)c1ccc(O)cc1 | 7.2% [at 29.1 µM] (inactive) | – |
| Nc1ccccc1S(=O)(=O)O | 7.95% (inactive) | – |
| COc1c(N2C[C@@H]3CCCN[C@@H]3C2)c(F)cc2c(=O)c(C(=O)O)cn(C3CC3)c12 | -5.12% (inactive) | – |
| CC(=O)OCC(CCn1cnc2cnc(N)nc21)COC(C)=O | 9.02% (inactive) | – |
| CCn1nc(C(=O)O)c(=O)c2cc3c(cc21)OCO3 | -23.8% (inactive) | – |
| CCC(C)S (stereo not given) | 2.23% [at 2.7 µM] (inactive) | – |
| CCCCCCOC(=O)CCCCC(=O)OCCCCCC | 6.87% (inactive) | – |
| CC/C=C\CCOC(C)=O | 2.21% (inactive) | – |
| O=C1OC(=O)C2CCCCC12 (stereo not given) | 4% (inactive) | – |
| O=C1CC2CC1C1CCCC21 (stereo not given) | 2.22% (inactive) | – |
| CCCN(CCC)CCc1cccc2c1CC(=O)N2 | -1.79% (inactive) | – |
| C=C(C)CS(=O)(=O)O | 6.41% (inactive) | – |
| Nc1cc(=O)[nH]c(N)n1 | 2.06% (inactive) | – |
| NCCCNCCSP(=O)(O)O | 8.83% [at 13.2 µM] (inactive) | – |
| CC(=O)OCC(=O)[C@@]1(O)CCC2C3CCC4=CC(=O)CC[C@]4(C)C3[C@@H](O)C[C@@]21C (stereo not given in full) | 3.16% (inactive) | – |

| SMILES | activity change, negative = cytotoxicity | Potency |
| --- | --- | --- |
| NS(=O)(=O)c1ccc(C(=O)O)cc1 | 3.76% (inactive) | – |
| O=c1cc(CO)occ1O | 9.2% (inactive) | – |
| O=c1[nH]c(=O)n([C@H]2C[C@H](O)[C@@H](CO)O2)cc1I | -0.79% (inactive) | – |
| CC(C[N+](C)(C)C)OC(N)=O (stereo not given) | 1.26% (inactive) | – |
| CO[Si](CCCOCC1CO1)(OC)OC (stereo not given) | – | inactive |
| CC1=CC(C)C(C=O)CC1 (stereo not given) | 5.9% (inactive) | – |
| OCCOc1ccc(OCCO)cc1 | 2.63% [at 81.1 µM] (inactive) | – |
| O=C(O)c1ccccc1OP(=O)(O)O | 1.78% (inactive) | – |
| CC(C)NC(=O)NC(C)C | -0.814% (inactive) | – |
| CCN(CC)CCNC(=O)c1cc(S(C)(=O)=O)ccc1OC | -2.55% (inactive) | – |
| Cn1cc(S(C)=O)c(=O)c2ccc(F)cc21 (stereo not given) | 7.43% (inactive) | – |
| CC(C)c1cc2c(cc1S(=O)(=O)O)[C@@]1(C)CCC[C@@](C)(C(=O)O)[C@@H]1CC2 | -0.359% (inactive) | – |
| O=c1n(CCO)c(=O)n(CCO)c(=O)n1CCO | -0.882% [at 81.1 µM] (inactive) | – |
| CCC(C)C1CCCCC1=O (stereo not given) | 8% (inactive) | – |
| COC(C)(C)CCCC(C)CC=O (stereo not given) | 3.28% (inactive) | – |
